These results are taken from publication PMC7862700, “An all-to-all approach to the identification of sequence-specific readers for epigenetic DNA modifications on cytosine”.

Assay in all cases: DAPPL (digital affinity profiling via proximity ligation, sequencing); 10 mM Tris-HCl pH 7.5, 50 mM NaCl, 1 mM DTT, 4% glycerol, room temperature, 30 min; GST-TFs on glutathione beads, 16-mer random dsDNA library, 0.1% formaldehyde crosslink after washing; high values mean tight binding
What all share (conditions): protein: recombinant; tags: N-terminal GST; dsDNA, one strand shown

One assay addresses T1, FLI1 (Homo sapiens, UniProt Q01543 1-452).
T1 sequence: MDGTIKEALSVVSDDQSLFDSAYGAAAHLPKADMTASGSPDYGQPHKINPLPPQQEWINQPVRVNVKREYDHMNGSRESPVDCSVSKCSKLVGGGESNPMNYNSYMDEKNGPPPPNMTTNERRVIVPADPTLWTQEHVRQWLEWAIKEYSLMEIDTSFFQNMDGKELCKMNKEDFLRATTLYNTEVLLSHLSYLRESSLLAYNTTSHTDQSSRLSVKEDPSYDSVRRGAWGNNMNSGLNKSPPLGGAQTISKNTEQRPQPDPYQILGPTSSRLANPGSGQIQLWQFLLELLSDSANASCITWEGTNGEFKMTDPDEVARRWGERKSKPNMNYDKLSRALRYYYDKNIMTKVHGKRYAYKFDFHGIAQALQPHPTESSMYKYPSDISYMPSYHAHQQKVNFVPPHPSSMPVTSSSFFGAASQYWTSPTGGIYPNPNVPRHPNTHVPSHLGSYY
The procedure, abridged:
(§1)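 Binding signal is defined as a hexamer's read frequency for one factor over its frequency for the tag-only sample. To obtain reads, GST-fused human transcription factors were expressed in yeast, captured on glutathione beads, barcoded with DNA and pooled with that sample. Pools met 200 nmole of a 16-mer random double-stranded DNA library in Tris/NaCl/DTT/glycerol buffer for 30 min at room temperature before washing, 0.1% formaldehyde crosslinking, proximity ligation (BsaI/T4 ligase, 1 h, 37 °C), PCR and Illumina NextSeq500 sequencing.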

The next assay deals with T2, ELK1 (Homo sapiens, UniProt P19419 1-428).
T2 sequence: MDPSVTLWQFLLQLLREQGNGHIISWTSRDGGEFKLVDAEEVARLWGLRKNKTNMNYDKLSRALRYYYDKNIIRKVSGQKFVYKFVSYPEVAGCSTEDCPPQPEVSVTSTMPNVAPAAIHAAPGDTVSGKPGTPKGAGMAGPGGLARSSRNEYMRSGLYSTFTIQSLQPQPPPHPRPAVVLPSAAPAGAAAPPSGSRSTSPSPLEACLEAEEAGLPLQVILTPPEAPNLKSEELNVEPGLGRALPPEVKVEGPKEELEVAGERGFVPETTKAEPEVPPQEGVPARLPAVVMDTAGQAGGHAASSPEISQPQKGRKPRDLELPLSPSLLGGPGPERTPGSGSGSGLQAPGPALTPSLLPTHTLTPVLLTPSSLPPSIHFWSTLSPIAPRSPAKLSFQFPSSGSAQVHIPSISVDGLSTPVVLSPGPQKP
The procedure, abridged:
as §1

A further assay has as its target T3, GABPA (Homo sapiens, UniProt Q06546 1-454).
T3 sequence: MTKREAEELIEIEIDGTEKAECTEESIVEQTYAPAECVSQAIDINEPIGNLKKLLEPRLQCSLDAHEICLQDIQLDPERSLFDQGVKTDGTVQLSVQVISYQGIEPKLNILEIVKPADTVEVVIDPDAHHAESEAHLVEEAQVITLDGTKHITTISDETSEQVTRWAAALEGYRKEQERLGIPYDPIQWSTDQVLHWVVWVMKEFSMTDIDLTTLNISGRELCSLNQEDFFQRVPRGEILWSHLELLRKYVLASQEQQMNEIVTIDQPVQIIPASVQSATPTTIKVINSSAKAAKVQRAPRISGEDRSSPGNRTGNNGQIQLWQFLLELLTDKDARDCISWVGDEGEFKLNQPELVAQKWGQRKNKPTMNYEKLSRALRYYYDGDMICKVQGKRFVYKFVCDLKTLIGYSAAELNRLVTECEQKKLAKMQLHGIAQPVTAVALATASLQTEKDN
The procedure, abridged:
as §1

For a further assay, the target named is T4, ERG (Homo sapiens, UniProt P11308 1-479).
T4 sequence: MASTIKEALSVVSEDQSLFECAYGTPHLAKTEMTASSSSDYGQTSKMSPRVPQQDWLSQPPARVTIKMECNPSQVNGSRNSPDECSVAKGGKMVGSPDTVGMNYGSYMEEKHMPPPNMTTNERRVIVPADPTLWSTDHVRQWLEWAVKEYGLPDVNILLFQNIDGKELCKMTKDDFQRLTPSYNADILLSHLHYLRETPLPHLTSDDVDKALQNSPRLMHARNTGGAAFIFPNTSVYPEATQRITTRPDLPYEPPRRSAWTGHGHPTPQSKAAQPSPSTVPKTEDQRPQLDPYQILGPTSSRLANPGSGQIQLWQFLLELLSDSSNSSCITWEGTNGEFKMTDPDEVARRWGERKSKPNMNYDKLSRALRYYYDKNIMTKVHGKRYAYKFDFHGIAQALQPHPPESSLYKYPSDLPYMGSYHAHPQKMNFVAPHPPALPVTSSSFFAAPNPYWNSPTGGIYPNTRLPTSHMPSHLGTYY
The procedure, abridged: as §1

Another assay addresses ELF1 (Homo sapiens, UniProt P32519 1-619). The procedure, abridged:
as §1

The next assay concerns the target T5, EHF (Homo sapiens, UniProt Q9NZC4 1-300).
T5 sequence: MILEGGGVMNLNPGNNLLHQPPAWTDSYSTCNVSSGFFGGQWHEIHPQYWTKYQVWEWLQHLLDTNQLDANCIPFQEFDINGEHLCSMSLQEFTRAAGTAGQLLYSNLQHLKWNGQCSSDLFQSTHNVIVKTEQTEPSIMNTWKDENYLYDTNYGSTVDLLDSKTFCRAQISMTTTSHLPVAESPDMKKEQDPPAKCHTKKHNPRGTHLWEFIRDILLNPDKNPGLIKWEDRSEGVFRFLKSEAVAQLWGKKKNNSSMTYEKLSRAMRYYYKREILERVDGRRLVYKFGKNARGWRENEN
The procedure, abridged: as §1

The target of a further assay is SPI1 (Homo sapiens, UniProt P17947 1-270). The procedure, abridged: as §1
In another assay the target is SPIB (Homo sapiens, UniProt Q01892 1-262). The procedure, abridged: as §1
Sequence of SPIB (Q01892 whole entry): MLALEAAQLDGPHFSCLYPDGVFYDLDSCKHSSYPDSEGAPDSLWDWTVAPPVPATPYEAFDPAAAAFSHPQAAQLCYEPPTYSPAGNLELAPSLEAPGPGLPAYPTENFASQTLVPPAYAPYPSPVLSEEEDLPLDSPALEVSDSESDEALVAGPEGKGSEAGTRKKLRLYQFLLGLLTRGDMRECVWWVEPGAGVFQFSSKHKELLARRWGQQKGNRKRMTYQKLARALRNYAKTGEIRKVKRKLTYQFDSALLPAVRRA
The next assay deals with T6, ELK3 (Homo sapiens, UniProt P41970 1-407).
T6 sequence: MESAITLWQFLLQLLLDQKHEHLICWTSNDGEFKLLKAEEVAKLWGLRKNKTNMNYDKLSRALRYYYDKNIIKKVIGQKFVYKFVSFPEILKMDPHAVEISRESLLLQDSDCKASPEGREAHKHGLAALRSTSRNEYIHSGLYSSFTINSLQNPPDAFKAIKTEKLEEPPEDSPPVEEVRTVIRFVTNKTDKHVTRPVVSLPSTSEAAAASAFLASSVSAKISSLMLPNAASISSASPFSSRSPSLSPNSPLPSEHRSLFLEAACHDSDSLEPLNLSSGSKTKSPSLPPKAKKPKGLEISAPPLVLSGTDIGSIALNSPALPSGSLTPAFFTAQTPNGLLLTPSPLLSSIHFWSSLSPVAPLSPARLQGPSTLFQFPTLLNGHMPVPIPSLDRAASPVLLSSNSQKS
The procedure, abridged: as §1

A further assay deals with T7, FEV (Homo sapiens, UniProt Q99581 1-238).
T7 sequence: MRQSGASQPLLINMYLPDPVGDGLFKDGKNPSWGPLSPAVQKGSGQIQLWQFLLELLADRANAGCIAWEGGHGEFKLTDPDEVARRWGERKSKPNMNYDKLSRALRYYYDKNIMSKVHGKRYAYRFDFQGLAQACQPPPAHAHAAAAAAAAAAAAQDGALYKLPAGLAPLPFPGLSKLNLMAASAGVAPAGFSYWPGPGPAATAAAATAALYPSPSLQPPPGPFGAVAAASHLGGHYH
The procedure, abridged:
as §1

In another assay the target is ETV5 (Homo sapiens, UniProt P41161 1-510). The procedure, abridged:
as §1

Another assay concerns the target T8, SPIC (Homo sapiens, UniProt Q8N5J4 1-248).
T8 sequence: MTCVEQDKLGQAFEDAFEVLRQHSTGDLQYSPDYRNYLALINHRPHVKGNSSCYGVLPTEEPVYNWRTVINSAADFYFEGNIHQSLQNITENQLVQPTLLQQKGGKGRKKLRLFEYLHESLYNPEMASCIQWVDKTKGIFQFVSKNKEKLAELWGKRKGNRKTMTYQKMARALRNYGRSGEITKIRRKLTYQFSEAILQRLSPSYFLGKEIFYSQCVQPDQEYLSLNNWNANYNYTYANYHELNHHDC
The procedure, abridged: as §1

In the next assay the target is ELF4 (Homo sapiens, UniProt Q99607 1-663). The procedure, abridged: as §1
Sequence of ELF4 (Q99607 whole entry): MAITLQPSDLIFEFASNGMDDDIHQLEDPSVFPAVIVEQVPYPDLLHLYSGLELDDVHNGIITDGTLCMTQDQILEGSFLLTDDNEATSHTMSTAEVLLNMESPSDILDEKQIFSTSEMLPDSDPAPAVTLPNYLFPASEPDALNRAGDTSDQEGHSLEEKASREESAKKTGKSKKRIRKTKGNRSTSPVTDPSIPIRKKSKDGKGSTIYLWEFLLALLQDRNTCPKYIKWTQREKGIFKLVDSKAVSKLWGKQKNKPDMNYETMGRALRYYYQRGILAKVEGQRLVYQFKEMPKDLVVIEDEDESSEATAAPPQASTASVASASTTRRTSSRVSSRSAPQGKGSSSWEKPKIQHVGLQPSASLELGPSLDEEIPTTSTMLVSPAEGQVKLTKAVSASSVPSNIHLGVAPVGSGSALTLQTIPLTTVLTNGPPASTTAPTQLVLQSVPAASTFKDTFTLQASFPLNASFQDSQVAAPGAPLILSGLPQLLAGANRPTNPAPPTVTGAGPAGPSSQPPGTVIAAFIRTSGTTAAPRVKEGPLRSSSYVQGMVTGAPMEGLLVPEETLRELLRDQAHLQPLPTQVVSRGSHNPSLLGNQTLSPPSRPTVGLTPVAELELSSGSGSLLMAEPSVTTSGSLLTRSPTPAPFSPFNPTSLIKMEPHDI
The next assay concerns the target T9, ELK4 (Homo sapiens, UniProt P28324-2 1-405).
T9 sequence: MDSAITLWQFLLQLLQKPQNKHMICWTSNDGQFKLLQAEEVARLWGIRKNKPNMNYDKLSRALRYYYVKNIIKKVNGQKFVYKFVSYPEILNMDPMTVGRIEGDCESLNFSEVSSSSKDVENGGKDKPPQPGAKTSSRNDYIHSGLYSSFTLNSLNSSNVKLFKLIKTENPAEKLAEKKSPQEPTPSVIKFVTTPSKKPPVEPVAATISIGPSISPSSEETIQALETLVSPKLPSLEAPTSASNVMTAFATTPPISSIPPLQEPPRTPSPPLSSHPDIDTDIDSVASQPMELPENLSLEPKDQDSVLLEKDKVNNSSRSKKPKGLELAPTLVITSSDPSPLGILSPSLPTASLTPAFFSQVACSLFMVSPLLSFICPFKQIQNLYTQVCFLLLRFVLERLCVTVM
The procedure, abridged:
as §1

The target of the next assay is T10, ETV2 (Homo sapiens, UniProt O00321 1-342).
T10 sequence: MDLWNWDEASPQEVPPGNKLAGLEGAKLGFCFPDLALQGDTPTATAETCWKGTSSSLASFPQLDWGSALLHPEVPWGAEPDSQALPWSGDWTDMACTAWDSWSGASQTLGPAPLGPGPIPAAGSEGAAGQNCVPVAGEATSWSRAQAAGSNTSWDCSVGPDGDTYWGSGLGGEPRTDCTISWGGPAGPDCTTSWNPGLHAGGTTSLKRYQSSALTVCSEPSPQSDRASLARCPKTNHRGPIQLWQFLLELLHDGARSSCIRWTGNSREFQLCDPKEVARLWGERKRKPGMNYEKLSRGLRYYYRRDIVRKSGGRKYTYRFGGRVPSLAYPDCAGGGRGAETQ
The procedure, abridged: as §1

The next assay has as its target T11, ELF3 (Homo sapiens, UniProt P78545 1-371).
T11 sequence: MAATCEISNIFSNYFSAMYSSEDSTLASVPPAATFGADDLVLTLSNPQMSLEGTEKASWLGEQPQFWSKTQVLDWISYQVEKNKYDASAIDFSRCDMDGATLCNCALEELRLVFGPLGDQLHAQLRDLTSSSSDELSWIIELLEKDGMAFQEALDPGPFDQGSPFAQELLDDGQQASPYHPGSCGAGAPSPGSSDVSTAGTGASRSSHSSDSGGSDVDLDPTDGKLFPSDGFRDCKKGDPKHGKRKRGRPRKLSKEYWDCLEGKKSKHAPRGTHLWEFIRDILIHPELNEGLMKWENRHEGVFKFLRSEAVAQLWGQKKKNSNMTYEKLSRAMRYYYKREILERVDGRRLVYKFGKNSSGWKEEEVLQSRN
The procedure, abridged:
as §1

The target of another assay is ETV1 (Homo sapiens, UniProt P50549 1-477). The procedure, abridged: as §1
Sequence of ETV1 (P50549 whole entry): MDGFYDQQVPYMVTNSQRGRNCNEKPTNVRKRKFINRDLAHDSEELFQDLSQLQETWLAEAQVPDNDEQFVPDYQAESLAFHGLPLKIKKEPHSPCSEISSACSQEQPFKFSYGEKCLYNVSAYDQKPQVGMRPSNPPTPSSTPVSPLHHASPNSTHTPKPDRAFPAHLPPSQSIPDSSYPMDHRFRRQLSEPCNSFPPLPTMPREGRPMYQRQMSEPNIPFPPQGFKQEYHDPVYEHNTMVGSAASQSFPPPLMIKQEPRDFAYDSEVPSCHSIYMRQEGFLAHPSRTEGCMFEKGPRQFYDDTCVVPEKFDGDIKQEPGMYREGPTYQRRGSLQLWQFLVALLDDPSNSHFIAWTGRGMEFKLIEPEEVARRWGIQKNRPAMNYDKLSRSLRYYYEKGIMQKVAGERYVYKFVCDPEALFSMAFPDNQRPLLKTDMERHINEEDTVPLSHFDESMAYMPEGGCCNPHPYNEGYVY

Sequence of ELF1 (P32519 whole entry): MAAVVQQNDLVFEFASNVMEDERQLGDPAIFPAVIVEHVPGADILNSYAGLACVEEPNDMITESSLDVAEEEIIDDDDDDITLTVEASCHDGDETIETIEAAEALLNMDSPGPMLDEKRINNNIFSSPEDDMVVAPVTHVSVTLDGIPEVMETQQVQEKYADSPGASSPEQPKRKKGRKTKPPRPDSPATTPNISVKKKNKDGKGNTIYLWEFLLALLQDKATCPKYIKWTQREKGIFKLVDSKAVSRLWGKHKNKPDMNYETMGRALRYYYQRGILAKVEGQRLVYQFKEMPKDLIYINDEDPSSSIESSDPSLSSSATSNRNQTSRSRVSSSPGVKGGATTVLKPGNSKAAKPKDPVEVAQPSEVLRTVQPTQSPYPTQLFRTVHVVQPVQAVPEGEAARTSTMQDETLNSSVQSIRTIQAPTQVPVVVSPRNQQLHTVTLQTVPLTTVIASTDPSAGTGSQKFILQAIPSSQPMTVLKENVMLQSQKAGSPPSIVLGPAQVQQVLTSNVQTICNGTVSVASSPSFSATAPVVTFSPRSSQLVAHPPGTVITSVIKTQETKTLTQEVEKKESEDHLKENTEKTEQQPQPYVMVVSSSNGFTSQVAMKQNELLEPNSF
Sequence of ETV5 (P41161 whole entry): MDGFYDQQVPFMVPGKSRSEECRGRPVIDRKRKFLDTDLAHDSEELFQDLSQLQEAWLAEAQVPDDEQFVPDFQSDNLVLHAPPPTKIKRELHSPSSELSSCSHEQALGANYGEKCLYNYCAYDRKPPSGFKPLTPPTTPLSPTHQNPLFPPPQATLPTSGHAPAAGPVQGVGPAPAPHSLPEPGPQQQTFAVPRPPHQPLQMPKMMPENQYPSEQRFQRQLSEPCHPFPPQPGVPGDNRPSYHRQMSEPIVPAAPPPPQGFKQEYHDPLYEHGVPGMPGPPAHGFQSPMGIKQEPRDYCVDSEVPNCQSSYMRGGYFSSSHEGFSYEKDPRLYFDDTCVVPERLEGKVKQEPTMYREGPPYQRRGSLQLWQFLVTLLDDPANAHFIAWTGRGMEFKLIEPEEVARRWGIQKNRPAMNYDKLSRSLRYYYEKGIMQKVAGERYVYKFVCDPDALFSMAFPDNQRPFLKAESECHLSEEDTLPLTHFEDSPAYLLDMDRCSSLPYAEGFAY

Regarding ACCCAC, the binding signal in the assay with FLI1 was 1.28 fold enrichment (6-mer frequency, TF over GST control); with ELK1, 1.24 fold enrichment (6-mer frequency, TF over GST control); with GABPA it was 1.35 fold enrichment (6-mer frequency, TF over GST control); in the assay with ERG, 1.1 fold enrichment (6-mer frequency, TF over GST control); with ELF1, 1.13 fold enrichment (6-mer frequency, TF over GST control); with EHF, 1.21 fold enrichment (6-mer frequency, TF over GST control). For the same sequence, the binding signal was 1.18 fold enrichment (6-mer frequency, TF over GST control) with SPI1; 1.07 fold enrichment (6-mer frequency, TF over GST control) in the assay with SPIB; 1.24 fold enrichment (6-mer frequency, TF over GST control) in the assay with ELK3; 1.22 fold enrichment (6-mer frequency, TF over GST control) with FEV; 1.15 fold enrichment (6-mer frequency, TF over GST control) in the assay with ETV5; 1.23 fold enrichment (6-mer frequency, TF over GST control) in the assay with SPIC. Also, the binding signal in the assay with ELF4 is 1.23 fold enrichment (6-mer frequency, TF over GST control); in the assay with ELK4, 1.21 fold enrichment (6-mer frequency, TF over GST control); with ETV2 it was 1.19 fold enrichment (6-mer frequency, TF over GST control); with ELF3 it was 1.33 fold enrichment (6-mer frequency, TF over GST control); with ETV1, 1.17 fold enrichment (6-mer frequency, TF over GST control).
CGGATA: the binding signal in the assay with FLI1 was 1.15 fold enrichment (6-mer frequency, TF over GST control); in the assay with ELK1 it was 1.27 fold enrichment (6-mer frequency, TF over GST control); with GABPA, 1.09 fold enrichment (6-mer frequency, TF over GST control); with ERG it was 1.5 fold enrichment (6-mer frequency, TF over GST control); with ELF1, 1.16 fold enrichment (6-mer frequency, TF over GST control); with EHF, 1.19 fold enrichment (6-mer frequency, TF over GST control). Moreover, the binding signal is 1.1 fold enrichment (6-mer frequency, TF over GST control) with SPI1; 1.15 fold enrichment (6-mer frequency, TF over GST control) in the assay with SPIB; 1.33 fold enrichment (6-mer frequency, TF over GST control) with ELK3; 2.83 fold enrichment (6-mer frequency, TF over GST control) with FEV; 1.34 fold enrichment (6-mer frequency, TF over GST control) with ETV5; 1.2 fold enrichment (6-mer frequency, TF over GST control) with SPIC. The binding signal is 1.03 fold enrichment (6-mer frequency, TF over GST control) in the assay with ELF4; 1.16 fold enrichment (6-mer frequency, TF over GST control) with ELK4; 1.23 fold enrichment (6-mer frequency, TF over GST control) with ETV2; 1.31 fold enrichment (6-mer frequency, TF over GST control) in the assay with ELF3; 1.26 fold enrichment (6-mer frequency, TF over GST control) with ETV1.
